GPR151 ag – activators of human GPR151; PathHunter beta-arrestin GPR151 cells, luminescence; activation, % at 11.2 µM; actives 1% (n = 650,000); in the data active = activation above about 4.9%;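 also: 0% = median of compound wells and 100% = cells with positive control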
MITF inh – blocks human microphthalmia-associated transcription factor | O75030 | AID 1259374 | inhibition, % at 2.6 µM | AlphaScreen MITF homodimerization, bead proximity signal | actives 0.91% (n = 650,000); in the data active = inhibition above about 50%;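 also: 0% = vehicle wells with protein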
FBW7 activator – activators of human E3 ligase FBW7; Q969H0; AlphaScreen FBW7–phospho-cyclin E peptide binding, activator screen; normalized activity (activation), % at 26.1 µM; actives 0.13% (n = 650,000); AID 1259310; in the data active = normalized activity above about 1.9%;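 also: purified mutant Fbw7 with reduced substrate affinity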
Target sequence (Q969H0 whole entry, looked up): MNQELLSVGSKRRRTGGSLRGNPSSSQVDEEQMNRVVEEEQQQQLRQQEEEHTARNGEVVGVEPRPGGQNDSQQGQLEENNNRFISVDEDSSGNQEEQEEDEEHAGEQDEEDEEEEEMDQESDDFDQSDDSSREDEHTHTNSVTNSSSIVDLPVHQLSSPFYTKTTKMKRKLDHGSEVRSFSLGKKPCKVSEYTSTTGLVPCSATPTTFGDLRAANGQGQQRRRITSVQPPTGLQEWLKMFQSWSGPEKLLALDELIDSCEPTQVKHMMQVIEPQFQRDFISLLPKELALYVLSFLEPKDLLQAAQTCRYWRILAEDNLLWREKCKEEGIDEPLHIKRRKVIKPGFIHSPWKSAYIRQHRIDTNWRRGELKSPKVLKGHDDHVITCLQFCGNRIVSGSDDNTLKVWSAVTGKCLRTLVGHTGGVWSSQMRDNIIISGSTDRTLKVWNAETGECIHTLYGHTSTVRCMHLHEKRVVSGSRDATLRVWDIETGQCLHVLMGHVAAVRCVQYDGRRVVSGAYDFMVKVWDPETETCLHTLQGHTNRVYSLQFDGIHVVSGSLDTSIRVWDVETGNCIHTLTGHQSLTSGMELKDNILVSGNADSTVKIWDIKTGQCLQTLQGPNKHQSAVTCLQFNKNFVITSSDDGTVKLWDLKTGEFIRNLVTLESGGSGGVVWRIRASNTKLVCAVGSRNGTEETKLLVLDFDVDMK
TEAD-YAP inh – TEAD-YAP interaction inhibition; AID 1259422; HEK-TIYL cells, TEAD-Gal4/YAP UAS-luciferase luminescence; actives 1.4% (n = 640,000); inhibition, % at 9.12 µM; in the data active = inhibition above about 32%;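 also: 0% = median of test compound wells and 100% = reference inhibitor wells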
* = called active by the depositor. Sampled rows, rich in hits. Any-hit rate of the full collection: about 3.4%.

Results for O=C1NC(c2ccccc2)C(C(=O)c2ccc(Br)cc2)C(O)(C(F)(F)F)N1 (centres undefined) ?
GPR151 ag: 2; MITF inh: 23; FBW7 activator: 0; TEAD-YAP inh: 9

What do the screens show for `CC(C)c1ccc(NC(=O)c2ccc(F)c(S(=O)(=O)NC3CCCCCC3)c2)cc1`?
GPR151 ag: 1; MITF inh: -3; FBW7 activator: 0; TEAD-YAP inh: 11

How did COc1ccc(Cl)cc1C(=O)On1c(-c2ccc(Br)cc2)nc2ccccc2c1=O do in these assays?
GPR151 ag: 0; MITF inh: 7; FBW7 activator: 3.2*; TEAD-YAP inh: 7

What do the screens show for `CCCCOc1ccc(C(=O)Nc2nnc(CC)s2)cc1`?
GPR151 ag: -1; MITF inh: 7; FBW7 activator: 0; TEAD-YAP inh: -3

How did C/C=C/COC(=O)C1=C(C)NC(=O)NC1c1ccc(Cl)cc1Cl (centres undefined) do in these assays?
GPR151 ag: 0; MITF inh: 5; FBW7 activator: 0; TEAD-YAP inh: 64*

What do the screens show for `CCCNC1=C(N2CCCCC2)C(=O)c2ccccc2C1=O`?
GPR151 ag: -1; MITF inh: 23; FBW7 activator: 1; TEAD-YAP inh: 93*

How did CNC(=O)c1cccnc1Nc1cc(NC(=O)Cc2ccc(OC)cc2)ncc1C(F)(F)F do in these assays?
GPR151 ag: 3; MITF inh: -10; FBW7 activator: 0; TEAD-YAP inh: 70*

What do the screens show for `COc1cccc(-c2ocnc2C(=O)Nc2ccc(N3CCC(C)CC3)c(C(N)=O)c2)c1`?
GPR151 ag: 0; MITF inh: 7; FBW7 activator: 9.2*; TEAD-YAP inh: -6

Results for COc1ccc(C2(C(=O)N3CCC(Nc4nc5c(c(=O)[nH]4)CCC5)CC3)CC2)cc1 ?
GPR151 ag: 0; MITF inh: -2; FBW7 activator: 1.9*; TEAD-YAP inh: 1

Results for Cc1cc(C)n(CC(=O)N/N=C/c2ccc([N+](=O)[O-])cc2)n1 ?
GPR151 ag: -1; MITF inh: 19; FBW7 activator: 0; TEAD-YAP inh: 8

How did O=C(NCCN1CCNCC1)c1cc(C2COc3ccccc3O2)nc2ccc(-c3cn[nH]c3)cc12 (centres undefined) do in these assays?
GPR151 ag: 0; MITF inh: -2; FBW7 activator: 0; TEAD-YAP inh: 0

What do the screens show for `COc1ccccc1/C=C/C(=O)c1c(C)cc(C)[nH]c1=O`?
GPR151 ag: -1; MITF inh: -2; FBW7 activator: 0; TEAD-YAP inh: 37*

How did O=C(Nc1nc2ccccc2s1)c1ccccc1Cl do in these assays?
GPR151 ag: -10; MITF inh: -18; FBW7 activator: 0; TEAD-YAP inh: 81*

Results for Cc1nc2c(C(=O)Nc3ccc(Cl)cc3)snc2c(=O)[nH]1 ?
GPR151 ag: 1; MITF inh: 0; FBW7 activator: 0; TEAD-YAP inh: 0

Results for CCOC(=O)C1CCN(C(=O)/C=C/c2ccc([N+](=O)[O-])cc2)CC1 ?
GPR151 ag: 0; MITF inh: 14; FBW7 activator: 0; TEAD-YAP inh: -13

What do the screens show for `CCOC(=O)c1c(-c2ccccc2)oc2ccc(NS(=O)(=O)c3ccc(OC)cc3)cc12`?
GPR151 ag: 4; MITF inh: -4; FBW7 activator: 0; TEAD-YAP inh: 57*

Results for CCOc1ccc(NC(=O)C(NS(=O)(=O)c2ccc3c(c2)oc(=O)n3C)C(C)C)cc1 (centres undefined) ?
GPR151 ag: 5; MITF inh: -1; FBW7 activator: 0; TEAD-YAP inh: 5

How did N#CC1=C(N)OC2=C(C(=O)CC(c3ccccc3)C2)C1c1c(Cl)cccc1[N+](=O)[O-] (centres undefined) do in these assays?
GPR151 ag: -1; MITF inh: 12; FBW7 activator: 1; TEAD-YAP inh: 41*

What do the screens show for `Oc1ccc(Cl)c2cccnc12`?
GPR151 ag: -1; MITF inh: 18; FBW7 activator: 0; TEAD-YAP inh: 4

Results for CCN(CC)S(=O)(=O)c1cccc(C(=O)Oc2cccc(NC(=O)c3ccc(OC)cc3)c2)c1 ?
GPR151 ag: -2; MITF inh: -4; FBW7 activator: 0; TEAD-YAP inh: 66*

How did OCCNc1nc(Nc2cnccn2)nc2c1ncn2-c1ccsc1 do in these assays?
GPR151 ag: -2; MITF inh: -9; FBW7 activator: 0; TEAD-YAP inh: 25

Results for COC(=O)c1cc(NC(=O)C23CCC(C)(C(=O)C2=O)C3(C)C)cc(C(=O)OC)c1 (centres undefined) ?
GPR151 ag: 2; MITF inh: 59*; FBW7 activator: 0; TEAD-YAP inh: 3

How did COc1cccc(-c2cnc3ccc(NC4CCOCC4)nn23)c1 do in these assays?
GPR151 ag: -1; MITF inh: -3; FBW7 activator: 0; TEAD-YAP inh: 57*

What do the screens show for `CC(C)NC(=O)N1CCC(c2nnc(C3CC3)s2)CC1`?
GPR151 ag: -1; MITF inh: 12; FBW7 activator: 2.1*; TEAD-YAP inh: 4

How did COc1cc(Nc2nc3ccccc3n3cnnc23)cc(OC)c1OC do in these assays?
GPR151 ag: -1; MITF inh: -4; FBW7 activator: 0; TEAD-YAP inh: -4

How did CCC(=O)NC(c1ccco1)c1cc(Cl)c2cccnc2c1O (centres undefined) do in these assays?
GPR151 ag: 0; MITF inh: 38; FBW7 activator: 0; TEAD-YAP inh: 37*

How did O=C(NCCOc1ccccc1)c1csc(Nc2ccc(-n3ccnc3)cc2)n1 do in these assays?
GPR151 ag: 2; MITF inh: 15; FBW7 activator: 0; TEAD-YAP inh: 45*

What do the screens show for `Cc1ccccc1CN[C@H]1C[C@H]2C(=O)N[C@H](Cc3ccccc3)C(=O)N2C1`?
GPR151 ag: -1; MITF inh: 15; FBW7 activator: 0; TEAD-YAP inh: 12

Results for CCOC(=O)c1c(NC(=O)/C=C/C(=O)O)sc(C)c1-c1ccc(Cl)cc1 ?
GPR151 ag: 0; MITF inh: 10; FBW7 activator: 0; TEAD-YAP inh: 41*

Results for CCOC(=O)N1CCN(Cc2nc(NCCCOC)c3cc(C)ccc3n2)CC1 ?
GPR151 ag: 0; MITF inh: 3; FBW7 activator: 0; TEAD-YAP inh: 9

How did Brc1ccc(-c2nnc3sc(CN4CCOCC4)cn23)cc1 do in these assays?
GPR151 ag: 0; MITF inh: 13; FBW7 activator: 0; TEAD-YAP inh: 2

How did COc1ccccc1N=Cc1c(O)n(-c2ccccc2)c(=S)[nH]c1=O do in these assays?
GPR151 ag: -1; MITF inh: -20; FBW7 activator: 1; TEAD-YAP inh: 6

What do the screens show for `COc1ccc(C2CC(C(F)(F)F)n3nc(C(=O)N4CCCCC4)cc3N2)cc1OC` (centres undefined)?
GPR151 ag: 0; MITF inh: -6; FBW7 activator: 0; TEAD-YAP inh: 38*

What do the screens show for `CCn1c(C)cc(/C=C2\SC(=Nc3ccc(N4CCOCC4)cc3)N(C)C2=O)c1C`?
GPR151 ag: 1; MITF inh: 15; FBW7 activator: 0; TEAD-YAP inh: 3

Results for CCOc1ccc(/C=C2\SC(N3CCOCC3)=NC2=O)cc1 ?
GPR151 ag: 0; MITF inh: 8; FBW7 activator: 2.3*; TEAD-YAP inh: 8

Results for CC(=O)N(C)C1=C(N2CCOCC2)C(=O)c2ccccc2C1=O ?
GPR151 ag: -2; MITF inh: 1; FBW7 activator: 0; TEAD-YAP inh: 84*

Screens: PubChem, The Scripps Research Institute Molecular Screening Center
